Test [1] can be described thus: NCI Yeast Anticancer Drug Screen. Data for the rad50 strain (AID 155).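 Further: 0% = growth of vehicle-only cultures of the same strain.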 Conditions: S. cerevisiae rad50 strain growth inhibition, active compounds read high. The essentials:
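Compounds were tested on a yeast strain with an engineered DNA damage repair alteration; the reported value is growth inhibition normalised to vehicle treatment.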

Test [2] can be described thus: NCI Yeast Anticancer Drug Screen. Data for the mec2-1 strain (AID 157). Conditions: S. cerevisiae mec2-1 strain, active compounds read high. The essentials:
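Each compound was tested on mec2-1 yeast, a strain altered in DNA damage repair or cell cycle control. Growth inhibition is reported relative to vehicle.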

The nature of test [3]: NCI Yeast Anticancer Drug Screen. Data for the sgs1 mgt1 strain (AID 161).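 Further: 0% = growth of cultures given vehicle only.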 To be noted: S. cerevisiae sgs1 mgt1 strain, active compounds read high. The gist of the method:
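Read-out: growth inhibition vs vehicle controls. Cells: mutant yeast strain deficient in DNA damage repair.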

Test [4] can be described thus: NCI Yeast Anticancer Drug Screen. Data for the cln2 rad14 strain (AID 165).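 Further: 0% = growth equal to vehicle treated cultures.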 To be noted: S. cerevisiae cln2 rad14 strain, active compounds read high. The essentials: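 Test compounds were added to cln2 rad14 yeast cultures; inhibition of growth was then determined by comparison with vehicle treatment.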
A short description of test [5]: NCI Yeast Anticancer Drug Screen. Data for the bub3 strain (AID 167). Conditions: S. cerevisiae bub3 mutant strain, active compounds read high. The essentials:
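Growth of a checkpoint-deficient yeast mutant is measured after compound exposure. Values represent inhibition relative to vehicle.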

The nature of test [6]: NCI Yeast Anticancer Drug Screen. Data for the mlh1 rad18 strain (AID 175). Conditions: S. cerevisiae mlh1 rad18 strain growth inhibition, active compounds read high. The essentials:
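Inhibition values reflect reduced growth of mutant yeast versus vehicle-treated controls following compound exposure; the mutations affect DNA damage repair.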

The mark [7] stands for this setting: at 5.0 µM (retest, dose inferred, filed as 0.5).
[8] abbreviates: at 50.0 µM (retest, dose inferred, filed as 5.0).

This is part of a sample that, as a whole, favours compounds with a hit. Of some 79,000 tested, about 15% had one in any assay. Unmarked numbers belong to inactive results. Activity calls are given as the source filed them. No stated cut-off is given here; in the data, active means growth inhibition above about 70%; inactive means the rest.

In the case of `CC(C)(C)c1ccc(O)c(CN(Cc2c(O)ccc3ccccc23)C2CCCCC2)c1`, the growth inhibition is 22% in test [1] (setting [7]); 99% (active) in test [1] (setting [8]); 98% (active) in test [1] (at 50.0 µM); 17% in test [2] (setting [7]); 98% (active) in test [2] (setting [8]); 98.2% (active) in test [2] (at 50.0 µM). Also, the growth inhibition in test [3] (setting [7]) was 13%; in test [3] (setting [8]), 99% (active); in test [3] (at 50.0 µM), 98% (active); in test [4] (setting [7]) it was -12%; in test [4] (setting [8]), 97% (active); in test [4] (at 50.0 µM), 97.7% (active). The growth inhibition in test [5] (setting [7]) is -3%; in test [5] (setting [8]) it was 99% (active); in test [5] (at 50.0 µM), 97.4% (active); in test [6] (setting [7]), 10%; in test [6] (setting [8]) it was 99% (active); in test [6] (at 50.0 µM), 98.1% (active).

`CCN(CC)CCCC(C)Nc1cc(C)nc2c1ccc1c2ccc2c(NC(C)CCCN(CC)CC)cc(C)nc21` (stereo not given): the growth inhibition in test [1] (setting [7]) was -2%; in test [1] (setting [8]), 61%; in test [1] (at 50.0 µM), 58.1%; in test [2] (setting [7]), -39%; in test [2] (setting [8]), 91% (active); in test [2] (at 50.0 µM), 53.7%. The growth inhibition in test [3] (setting [7]) is -1%; in test [3] (setting [8]), 59%; in test [3] (at 50.0 µM), 49.5%; in test [4] (setting [7]), 7%; in test [4] (setting [8]), 20%; in test [4] (at 50.0 µM), 71.4% (active). Further, the growth inhibition in test [5] (setting [7]) is -2%; in test [5] (setting [8]), 96% (active); in test [5] (at 50.0 µM), 96.3% (active); in test [6] (setting [7]) it was -1%; in test [6] (setting [8]), 85% (active); in test [6] (at 50.0 µM) it was 54.2%.

As for `Cc1ccc(NC(=O)CCc2nnc(N)n2N)cc1`, the growth inhibition in test [1] (setting [7]) was -2%; in test [1] (setting [8]), -5%; in test [1] (at 50.0 µM), -3.55%; in test [2] (setting [7]), -1%; in test [2] (setting [8]), 4%; in test [2] (at 50.0 µM) it was 96.5% (active). Moreover, the growth inhibition in test [3] (setting [7]) was -6%; in test [3] (setting [8]), 0%; in test [3] (at 50.0 µM) it was 97.5% (active); in test [4] (setting [7]) it was 0%; in test [4] (setting [8]) it was 5%; in test [4] (at 50.0 µM) it was 93.2% (active). Besides, the growth inhibition in test [5] (setting [7]) is 4%; in test [5] (setting [8]) it was 7%; in test [5] (at 50.0 µM) it was 95% (active); in test [6] (setting [7]), -4%; in test [6] (setting [8]), -1%; in test [6] (at 50.0 µM), 97.2% (active).

Consider `CCSc1nc2ccc(N3C(=O)C=CC3=O)cc2s1`, for which the growth inhibition in test [1] (setting [7]) is 88% (active); in test [1] (setting [8]), 100% (active); in test [1] (at 50.0 µM) it was 99.7% (active); in test [2] (setting [7]), 93% (active); in test [2] (setting [8]), 100% (active); in test [2] (at 50.0 µM), 99.6% (active). In addition, the growth inhibition in test [3] (setting [7]) is 96% (active); in test [3] (setting [8]), 100% (active); in test [3] (at 50.0 µM) it was 99.5% (active); in test [4] (setting [7]), 34%; in test [4] (setting [8]), 99% (active); in test [4] (at 50.0 µM), 99.3% (active). In addition, the growth inhibition in test [5] (setting [7]) is 93% (active); in test [5] (setting [8]), 99% (active); in test [5] (at 50.0 µM), 99.6% (active); in test [6] (setting [7]), 98% (active); in test [6] (setting [8]) it was 99% (active); in test [6] (at 50.0 µM), 99.3% (active).

For `COc1ccc(/C(Cl)=C(/c2ccc(O)cc2)c2ccc(OCCN(C)C)cc2)cc1`, the growth inhibition in test [1] (setting [7]) is 40%; in test [1] (setting [8]) it was 40%; in test [1] (at 50.0 µM), 91.8% (active); in test [2] (setting [7]), 32%; in test [2] (setting [8]), 32%; in test [2] (at 50.0 µM), 87.7% (active). The growth inhibition was 42% in test [3] (setting [7]); 42% in test [3] (setting [8]); 92.3% (active) in test [3] (at 50.0 µM); 34% in test [4] (setting [7]); 34% in test [4] (setting [8]); 89.3% (active) in test [4] (at 50.0 µM). The growth inhibition in test [5] (setting [7]) is 26%; in test [5] (setting [8]), 26%; in test [5] (at 50.0 µM) it was 88.6% (active); in test [6] (setting [7]), 27%; in test [6] (setting [8]), 27%; in test [6] (at 50.0 µM), 88.8% (active).

Take `N#CC1CCCC(Cc2ccccc2)(c2ccccc2)C1=O` (stereo not given): the growth inhibition is -4% in test [1] (setting [7]); 93% (active) in test [1] (setting [8]); 98.8% (active) in test [1] (at 50.0 µM); -3% in test [2] (setting [7]); 95% (active) in test [2] (setting [8]); 98.1% (active) in test [2] (at 50.0 µM). In addition, the growth inhibition in test [3] (setting [7]) is -2%; in test [3] (setting [8]), 95% (active); in test [3] (at 50.0 µM), 98.3% (active); in test [4] (setting [7]) it was -1%; in test [4] (setting [8]) it was 70% (active); in test [4] (at 50.0 µM), 95% (active). Besides, the growth inhibition in test [5] (setting [7]) was 10%; in test [5] (setting [8]), 96% (active); in test [5] (at 50.0 µM) it was 98.7% (active); in test [6] (setting [7]), -6%; in test [6] (setting [8]), 96% (active); in test [6] (at 50.0 µM) it was 97.6% (active).

For `CN(c1ccccc1)c1c2c(oc(=O)c1Cl)-c1ccccc1SC2`, the growth inhibition in test [1] (setting [7]) was 16%; in test [1] (setting [8]), 45%; in test [1] (at 50.0 µM), 86% (active); in test [2] (setting [7]), 12%; in test [2] (setting [8]) it was 8%; in test [2] (at 50.0 µM), 46.2%. For the same molecule, the growth inhibition is 13% in test [3] (setting [7]); 40% in test [3] (setting [8]); 62.4% in test [3] (at 50.0 µM); 7% in test [4] (setting [7]); 32% in test [4] (setting [8]); 10.9% in test [4] (at 50.0 µM). The growth inhibition in test [5] (setting [7]) is 0%; in test [5] (setting [8]) it was 85% (active); in test [5] (at 50.0 µM), 93.5% (active); in test [6] (setting [7]), 7%; in test [6] (setting [8]), 96% (active); in test [6] (at 50.0 µM) it was 55%.

As for `CC1=C(C(=O)Nc2ccc(C)cc2C)C(c2cccc([N+](=O)[O-])c2)C(C(=O)Nc2ccc(C)cc2C)=C(C)N1`, the growth inhibition in test [1] (setting [7]) was -17%; in test [1] (setting [8]) it was 50%; in test [1] (at 50.0 µM), 28.6%; in test [2] (setting [7]), 12%; in test [2] (setting [8]) it was 74% (active); in test [2] (at 50.0 µM), 38.5%. The growth inhibition in test [3] (setting [7]) is -4%; in test [3] (setting [8]), 47%; in test [3] (at 50.0 µM), 33%; in test [4] (setting [7]), 10%; in test [4] (setting [8]) it was 42%; in test [4] (at 50.0 µM), 36.6%. Further, the growth inhibition in test [5] (setting [7]) is 14%; in test [5] (setting [8]) it was 69%; in test [5] (at 50.0 µM) it was 37.2%; in test [6] (setting [7]), 4%; in test [6] (setting [8]), 44%; in test [6] (at 50.0 µM) it was 41.1%.

With `O=c1ssc(=Nc2ccc(Cl)cc2)n1-c1ccc(Cl)cc1`, the growth inhibition in test [1] (setting [7]) was 77% (active); in test [1] (setting [8]), 99% (active); in test [1] (at 50.0 µM), 98.5% (active); in test [2] (setting [7]), 57%; in test [2] (setting [8]), 99% (active); in test [2] (at 50.0 µM), 99.4% (active). The growth inhibition in test [3] (setting [7]) is 95% (active); in test [3] (setting [8]), 99% (active); in test [3] (at 50.0 µM), 98.2% (active); in test [4] (setting [7]), 16%; in test [4] (setting [8]) it was 99% (active); in test [4] (at 50.0 µM), 87.9% (active). The growth inhibition in test [5] (setting [7]) is 74% (active); in test [5] (setting [8]), 99% (active); in test [5] (at 50.0 µM) it was 99.5% (active); in test [6] (setting [7]) it was 30%; in test [6] (setting [8]), 99% (active); in test [6] (at 50.0 µM), 98% (active).

`O=C(O)c1cccc(S(=O)(=O)NN2C(=O)CSC2c2c(O)ccc3ccccc23)c1` (stereo not given): the growth inhibition in test [1] (setting [7]) was -11%; in test [1] (setting [8]), 50%; in test [1] (at 50.0 µM), 61.9%; in test [2] (setting [7]), 0%; in test [2] (setting [8]), 50%; in test [2] (at 50.0 µM) it was 61%. The growth inhibition in test [3] (setting [7]) is 2%; in test [3] (setting [8]), 80% (active); in test [3] (at 50.0 µM), 91.7% (active); in test [4] (setting [7]), -4%; in test [4] (setting [8]) it was 57%; in test [4] (at 50.0 µM), 36.9%. In addition, the growth inhibition in test [5] (setting [7]) is 6%; in test [5] (setting [8]) it was 86% (active); in test [5] (at 50.0 µM), 83.5% (active); in test [6] (setting [7]), -15%; in test [6] (setting [8]), 82% (active); in test [6] (at 50.0 µM), 95.2% (active).

For the origin of these results see PubChem BioAssay (NCI).
